Assay outcomes as filed in PubChem BioAssay.
Sfp inh: qHTS Assay for Inhibitors of Bacillus subtilis Sfp phosphopantetheinyl transferase (PPTase). Biochemical Sfp PPTase activity, qHTS. AID 1490, 2009. 4'-phosphopantetheinyl transferase ffp (Bacillus subtilis), Q9F4F7. 3.5% of 310,000 active. Potency, µM, actives largely listed as inhibitors;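 further: the enzyme is Sfp with the accession as filed and its product quenches rhodamine fluorescence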
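Reaction rates are the 30-min fluorescence difference (ex 525, em 598 nm) in wells containing 15 nM Sfp, 5 uM rhodamine-CoA and 12.5 uM BHQ-2-YbbR at pH 7.6 with 10 mM MgCl2.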
G9a inh: qHTS Assay for Inhibitors of Histone Lysine Methyltransferase G9a; G9a H3K9 monomethylation, AlphaScreen, 2 h; Potency, µM (top dose mostly 102 µM), most hits filed as inhibitors; 8.8% of 350,000 active; AID 504332, 2011; further: nearly all actives have a fitted effect of over 75% in size
Target sequence (Q96KQ7 913-1193 limits assumed): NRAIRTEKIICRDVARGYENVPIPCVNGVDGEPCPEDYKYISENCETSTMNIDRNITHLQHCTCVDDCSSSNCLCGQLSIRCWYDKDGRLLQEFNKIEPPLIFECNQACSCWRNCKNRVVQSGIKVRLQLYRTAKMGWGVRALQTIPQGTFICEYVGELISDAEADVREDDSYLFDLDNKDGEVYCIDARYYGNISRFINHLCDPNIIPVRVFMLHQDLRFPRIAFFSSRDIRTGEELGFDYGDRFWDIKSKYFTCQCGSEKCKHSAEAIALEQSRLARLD
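AlphaScreen read-out: biotin-H3K9 peptide (500 nM) methylation by 20 nM enzyme with 20 uM SAM, 2 h at room temperature after 15 min compound preincubation; anti-monomethyl H3K9 antibody plus donor/acceptor beads, 10 min dark.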
Coupling enz: qHTS Assay for Inhibitors of Fructose-1,6-bisphosphate Aldolase from Giardia Lamblia: Coupling assay counterscreen; coupling enzyme system counterscreen, AmpLite Red fluorescence; 0.67% of 290,000 active; AID 2472, 2010; activity change, negative = inhibition, % at 58.2 µM, hits read low; in the data active means activity change below about -30%
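Final compound at 57.5 uM, incubated 10 min at RT with coupling enzyme reagent (glyceraldehyde-3-phosphate), then 20 min with substrate and AmpLite Red detection. Fluorescence read at 525/598 nm; tests interference with the coupling assay, not aldolase inhibition.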
Tau fluor counter: Counterscreen qHTS for Inhibitors of Tau Fibril Formation, Fluorescence Polarization; AID 1463, 2008; tau K18 P301L Alexa594 fluorescence, heparin fibrillization; Potency, µM (highest dose often 57.7 µM); 0.93% of 280,000 active; further: nearly all actives have a fitted effect of over 55% in size
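Human K18 P301L tau (15 uM unlabeled plus 0.24 uM Alexa 594-labeled, final) in 100 mM sodium acetate pH 7 was mixed with compound and 20 uM heparin and incubated 6 hr at 37 C.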
Tau FP inhib: qHTS for Inhibitors of Tau Fibril Formation, Fluorescence Polarization | Microtubule-associated protein tau (Homo sapiens), P10636 | K18 P301L tau heparin fibrillization, Alexa594 FP, 6 h | Potency, µM (doses to about 57.7 µM), usual class: inhibitors | 0.39% of 280,000 active; further: nearly all actives have a fitted effect of over 55% in size
Target sequence (P10636 561-689 P618L limits assumed): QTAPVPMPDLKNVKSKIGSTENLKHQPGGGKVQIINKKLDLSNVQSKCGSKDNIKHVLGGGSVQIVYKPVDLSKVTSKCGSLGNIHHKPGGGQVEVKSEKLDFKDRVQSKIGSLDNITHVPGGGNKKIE
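K18 P301L tau (15 uM unlabeled/0.24 uM Alexa 594-labeled, final) + compound + heparin 20 uM final; 100 mM NaOAc pH 7; 6 hr 37 C; ThT 30 uM final added, 1 hr RT; FP ex 555/em 632 nm.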
Tau fibril ThT: qHTS for Inhibitors of Tau Fibril Formation, Thioflavin T Binding | Potency, µM (highest dose often 57.4 µM), actives largely listed as inhibitors | 2.1% of 270,000 active | AID 1460, 2008 | recombinant tau K18 P301L (four-repeat tau fragment), heparin-induced fibrillization, ThT fluorescence; further: nearly all actives have a fitted effect of over 55% in size
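Heparin-induced (20 uM) aggregation of recombinant human K18 P301L tau, 15 uM unlabeled with 0.24 uM labeled, pH 7 acetate buffer, 6 hr at 37 C with compound. Fibrils quantified by 30 uM ThT fluorescence after 1 hr ambient incubation.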
Numbers stand for hits; i = inactive; ? = inconclusive; nt = no result shown; [ ] = another dose, or the depositor's remark. Most compounds without a hit are left out; they make up all but 11% or so of the library. Unless noted, the call rests on the fitted dose curve; in most records, active means well fitted curve in the direction sought with a large enough effect; inconclusive means small, poorly fitted or top-dose-only effect, or another doubt; inactive means no such curve, though single readings can be large; an effect the other way counts as inactive or inconclusive.

SMILES	Sfp inh	G9a inh	Coupling enz	Tau fluor counter	Tau FP inhib	Tau fibril ThT
COc1ccc(N2CCN(C(=O)/C=C/c3ccco3)CC2)cc1	i	32µM	i	i	?	?
CCN1CCN(C(=O)Cn2ncc3c4ccccc4n(Cc4ccccc4F)c3c2=O)CC1	nt	i	nt	i	i	i
O=C(Nc1cccc(F)c1)N1CCCC2(CCN(C(=O)c3cnccn3)CC2)C1	i	i[12.7 µM]	i	nt	nt	nt
CC1=CC(C)(C)NC(=S)N1c1cccc2ccccc12	i	i	i	i	i	i
CNc1ccccc1C(=O)N1CCc2c([nH]c3ccccc23)C1=O	i	nt	i	i	i	i
O=C(NCCC(=O)N1CCN(c2ccc(F)cc2)CC1)c1ccco1	nt	50µM	nt	nt	nt	nt
COc1cccc(C2/C(=C(\O)c3c(C)nc4c(C)cccn34)C(=O)C(=O)N2CCCN(C)C)c1 (centres undefined)	i	50µM	i	i	i	i
COCCCNC(=O)C1=CCN(S(=O)(=O)c2ccc(C)cc2)CC1	i	35µM	i	nt	nt	nt
Cc1ccc2occ(CC(=O)N3CCN(c4cccc(Cl)c4)CC3)c2c1	nt	i	nt	i	i	i
Nc1cccc2c1C(=O)N(C(=O)/C=C/c1cccc(F)c1)C2=O	i	?	i	i	?	14µM
COc1ccc(OC)c(/C=C/C(=O)N2C(=O)c3cccc(N)c3C2=O)c1	i	i	i	i	?	14µM
NC1=NC(c2cn(-c3ccccc3)nc2-c2cccs2)n2c(nc3ccccc32)N1 (centres undefined)	44.7µM	i[2.33 µM]	i	i	i	i
O=C(Nc1ccc2c(c1)OCCO2)c1cc2sccc2n1Cc1ccccc1	i	i[0.501 µM]	nt	14µM[quencher]	i	i
O=C(Cc1ccc(S(=O)(=O)N2CCOCC2)s1)Nc1ccc2c(c1)CCC2	i	i	i	?	i	i
CCOC(=O)c1cccc(NC(=O)CSc2ncc3c(n2)-c2ccccc2N(C)S3(=O)=O)c1	nt	i	nt	i	?	i
Cc1ccsc1/C=C1/CN(C)Cc2c1nc1ccccc1c2C(=O)O	?	nt	i	i	i	i
Cc1[nH]c(N=Nc2ccccc2)nc1N=Nc1ccccc1	i	7.9µM	i	?	i	3.5µM
CC(Oc1ccc(F)cc1)C(=O)Nc1ccc(N2CCOCC2)cc1N1CCOCC1 (centres undefined)	nt	56µM	nt	nt	nt	nt
CC[C@@H]1C(c2cccc(C)c2)=NN(c2ccccc2)[C@H]1C(=O)N1CCOC1=O	i	i	i	?	i	i
O=C(COC(=O)c1ccccc1[N+](=O)[O-])Nc1cc(S(=O)(=O)N2CCOCC2)ccc1N1CCCC1	i	i	i	i	i	i
Cc1ccc(-c2c(C#N)c(N)nc3c2CCCCC3)cc1	i	i	i	i	i	i
COc1ccc(NC(=O)Nc2cc(-c3cn4cccnc4n3)ccc2C)cc1	nt	i	nt	i	i	?
Cc1ccc(NC(=O)CSc2nnc(-c3cccnc3)o2)c(C)c1	nt	44.7µM	nt	nt	nt	nt
O=c1c2ccccc2nc(/C=C/c2cc(Br)ccc2O)n1CCCO	i	i	i	nt	nt	nt
CCN1CCN(C(=O)Nc2cc(Cl)ccc2OC)CC1	i	50µM	i	i	i	i
SMILES	Sfp inh	G9a inh	Coupling enz	Tau fluor counter	Tau FP inhib	Tau fibril ThT
CNC(=O)c1cc(C(=O)c2ccc(Cl)cc2)c[nH]1	i	i	i	nt	nt	nt
Cc1c(C(=O)NCc2ccccc2)sc2nc3n(c(=O)c12)CCCCC3	nt	10µM	nt	i	i	?
Cc1ccc(CNC(=O)c2ccc3c(O)c(S(=O)(=O)c4ccccc4)c(=O)[nH]c3c2)cc1	nt	i	nt	i	i	i
O=C(O)c1ccc(/C=C2\SC(=S)N(Nc3ccccc3)C2=O)cc1	i	50µM	i	?	i	?
CCOC(=O)c1c(CSc2ccc(C)cc2)oc2ccc(O)cc12	i	i	i	?	32µM	?
O=C(C1CCCN(Cc2cccnc2)C1)N1CCCCC1 (centres undefined)	50µM	4µM	i	i	i	?
COc1ccc(N2CC(C(=O)Nc3ccc(S(=O)(=O)N4CCCC4)cc3)CC2=O)cc1 (centres undefined)	i	i	i	nt	nt	nt
CSc1ncc(Cl)c(C(=O)N(C)c2ccccc2)n1	nt	i	nt	i	i	i
CCOc1ccc(N2CCCn3c2nc2c3c(=O)n(CCc3ccccc3)c(=O)n2C)cc1	i	3.2µM	i	i	i	?
Cc1ccc(-n2c(=O)c3c(cnn3C)n(CC(=O)Nc3cccc(C)c3)c2=O)cc1	nt	i	nt	i	i	i
Cc1cc(O)c(CN2CCN(c3ccccc3)CC2)c2oc(=O)cc(C)c12	nt	i	nt	i	i	i
Cc1ccc(-n2nc(C)c3c2OC(N)=C(C#N)C3c2ccncc2)cc1 (centres undefined)	i	45µM	i	i	i	?
COC(=O)Cc1[nH]nc2c1C1(C(=O)N(Cc3ccccc3)c3ccccc31)C(C#N)=C(N)O2 (centres undefined)	i	i[12.7 µM]	i	i	i	i
CCc1ccc(N=CC2=C(O)CC(c3ccco3)CC2=O)cc1 (centres undefined)	79µM	?	i	i	i	?
CCOC(=O)c1c(NC(=O)c2cc3nc(-c4ccc(OC)cc4)cc(C(F)(F)F)n3n2)sc2c1CCC(C)C2 (centres undefined)	nt	i	nt	i	i	i
Nc1ccc(SC(F)(F)F)cc1	i	50.1µM	i	i	i	i
CSCC[C@H](NC(=O)N1CCn2c1nc1ccccc12)C(=O)NCc1ccccc1	i	44.7µM	i	nt	nt	nt
CCCCOC(=O)c1ccc(NC(=S)NC(=O)c2c(Br)c(C)nn2C)cc1	4.5µM	i	i	i	i	?
Cc1cc(NC(=O)CCCn2c(C)c3cnn(-c4ccccc4)c(=O)c3c2C)ccc1Br	nt	i	nt	?	i	i
CCOc1ccc(OCC(=O)OCn2c(SC)nnc(C)c2=O)cc1	i	?	i	i	i	i
CN(C(=O)COC(=O)c1cc(S(=O)(=O)N2CCOCC2)ccc1F)C1CCS(=O)(=O)C1 (centres undefined)	nt	i	nt	nt	nt	nt
COc1ccc2c(c1)CCc1sc(NC(=O)c3ccc(Br)cc3)nc1-2	nt	?	nt	?	i	?
